Measurements from PubChem BioAssay AID602396 (The Scripps Research Institute Molecular Screening Center, 2012).
About 460 (0.13%) of roughly 360,000 compounds were called active. Shown is part of a subset that was picked to be rich in actives. A number with no mark means an inactive call.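 Rule for the calls: active = inhibition above the mean inhibition of all tested compounds plus 3 SD (cut at about 73% in these data); inactive = the rest.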

target: Nuclear receptor subfamily 5 group A member 2 (Homo sapiens) (UniProt O00482); test: reduction of NR5A2-driven StAR reporter activity – cell-based, luminescence, HEK293T, StAR-luciferase reporter, primary screen (AID 602396); details: LRH-1 transfected, 24 h, at 3.6 µM, active compounds read high;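 note: 0% = DMSO wells and 100% = reporter-only cells lacking LRH-1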
Sequence (O00482 whole entry, looked up): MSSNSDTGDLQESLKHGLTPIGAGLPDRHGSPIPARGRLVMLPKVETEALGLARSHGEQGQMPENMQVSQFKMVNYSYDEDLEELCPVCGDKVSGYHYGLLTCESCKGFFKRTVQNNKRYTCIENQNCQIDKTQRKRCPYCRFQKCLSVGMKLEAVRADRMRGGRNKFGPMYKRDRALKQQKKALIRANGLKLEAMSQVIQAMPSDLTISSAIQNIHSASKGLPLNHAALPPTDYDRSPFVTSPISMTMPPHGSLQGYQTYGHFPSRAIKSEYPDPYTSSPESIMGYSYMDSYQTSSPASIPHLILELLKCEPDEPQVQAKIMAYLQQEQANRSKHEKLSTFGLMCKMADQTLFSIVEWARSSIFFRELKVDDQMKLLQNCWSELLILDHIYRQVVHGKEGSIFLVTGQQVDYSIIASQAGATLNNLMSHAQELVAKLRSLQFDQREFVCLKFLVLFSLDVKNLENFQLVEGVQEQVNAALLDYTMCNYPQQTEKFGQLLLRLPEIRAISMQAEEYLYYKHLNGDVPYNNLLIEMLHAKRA

Row | Structure (SMILES) | inhibition
1 | CCN(C(=O)COC(=O)CCC(=O)c1cccs1)C1CCCCC1 | 4.1%
2 | C=CCn1c2ccccc2c2nnc(SCc3[nH]c(=O)[nH]c3C(=O)CCCCC(=O)OCC)nc21 | 9.39%
3 | CCCCn1c(N)c(N(CC)C(=O)c2ccccc2C(F)(F)F)c(=O)[nH]c1=O | -19.4%
4 | CC(C)(C)c1ccc(Oc2ccc(N)cc2)cc1 | 80.6% (active)
5 | CCn1nc(C(=O)NNS(=O)(=O)c2cc(/C=C/C(=O)O)cc(OC)c2OC)c2ccccc2c1=O | 11.4%
6 | C[n+]1cc(-c2ccccc2)oc1-c1ccccc1 | -30.6%
7 | CCc1ccc(NC(=O)CCNS(=O)(=O)c2cccs2)cc1 | -12.4%
8 | CCN1/C(=C\c2ccc3ccccc3[n+]2CC)Sc2cc(C)ccc21 | 93.7% (active)
9 | Cc1noc(C)c1NC(=O)Nc1cccc2c1O[C@H](CN(C)S(=O)(=O)c1c(C)noc1C)[C@@H](C)CN([C@H](C)CO)C2=O | -28.3%
10 | CCCCCCNC(=O)O[C@]12C[C@@H](C(=O)OC)[C@@H](C(=O)OC)C[C@@]1(O)CN(S(=O)(=O)c1ccc(C)cc1)C2 | -18%
11 | N/C(=N\S(=O)(=O)c1cc(C(F)(F)F)cc(C(F)(F)F)c1)c1cccs1 | 10.3%
12 | COC(=O)Cc1cnc(NC(=O)CSc2nc(C(C)C)cc(=O)[nH]2)s1 | 7.32%
13 | CC1CCCCC1NC(=O)NC(=O)COC(=O)C1=NN(c2ccccc2)C(=O)CC1 (stereo not drawn) | -11.1%
14 | c1cc(-c2ccc3[nH]ccc3c2)n2ccnc2c1 | -8.26%
15 | COc1ccc(NS(=O)(=O)c2ccc(O)c(C(=O)OCC(=O)NC3CCCCC3)c2)cc1 | 0.7%
16 | O=C(Nc1cc(-c2ccccc2)nn1-c1ccccc1F)c1ccc([N+](=O)[O-])cc1 | -5.47%
17 | Cc1cnc(C(=O)Oc2cccc(Cl)c2Cl)cn1 | 10.5%
18 | COC(=O)C(C(=O)Nc1cccc(Cl)c1C)C1CCCC1 (stereo not drawn) | 1.94%
19 | O=C(Nc1ccccc1N1CCOCC1)c1ccc(OCc2cscn2)cc1 | 3.78%
20 | CCOC(=O)c1sc(N(Cc2ccccc2)C(=O)CN2C(=O)CN(C)C2=O)nc1C | -6.11%
21 | COc1ncnc2c1N=C1CC(C)(C)CC(N)=C1S2 | 22.7%
22 | CCOC1CCCCC1NS(=O)(=O)c1ccc(Cl)cc1 (stereo not drawn) | 5.98%

Row | Structure (SMILES) | inhibition
23 | CC(=O)NS(=O)(=O)c1ccc2c(c1)Cc1cc(S(=O)(=O)NC(C)=O)ccc1-2 | 9.84%
24 | CCOC(=O)CN(C(=O)COc1nc(-c2ccccc2)cc(C)c1C#N)c1ccc(F)cc1 | 21.9%
25 | O=C(NCCOc1cccnc1)c1ccc(OC2CCN(Cc3ccccn3)CC2)cc1 | 90.4% (active)
26 | Cc1c(Cl)cnc(NC(=O)COC(=O)C2CCCC2)c1Cl | 1.2%
27 | CCCCCCCC[n+]1cccc(C(=O)N2c3c(nc(N)[nH]c3=O)NC(C)C2C)c1 (stereo not drawn) | 4.18%
28 | CCc1nc2c(OCc3ccc(F)c(F)c3)cccn2c1N(C)C(=O)c1ccco1 | -12.9%
29 | O=C(NNC(=O)c1cnccc1C(F)(F)F)c1ccc(Cl)cc1 | -7.32%
30 | CCCCCN(C(=O)NC(=O)Nc1cccc(C)c1C)S(C)(=O)=O | -7.26%
31 | NC(=NC(=O)c1ccccc1)C1=C(O)CCC1=O | -13.8%
32 | Cc1ccc(CC2CC(=O)N(c3cc(C)ccc3C)C2=O)cc1 (stereo not drawn) | 5.12%
33 | CCS(=O)(=O)Nc1cc(C(=O)OC)ccc1C(=O)OC | 7.66%
34 | COCCNC(=O)C1CCN(S(=O)(=O)c2ccc3c(c2)OCCO3)CC1 | 8.61%
35 | COc1cc(OC)c2c(c1)OC(=O)CC2c1cc(OC)c(OC)c(OC)c1 (stereo not drawn) | 2.48%
36 | CCc1c(O)cc2n(c1=O)-c1ccccc1C2(C)C | 6.01%
37 | CCC(=O)N(C)C(c1ccccc1Cl)c1nnnn1-c1c(C)cccc1C (stereo not drawn) | 1.16%
38 | O=C(Nc1cccc(S(=O)(=O)N2CCCC2)c1)c1cncc(Br)c1 | -0.97%
39 | O=C(O)COc1nsnc1N1CCOCC1 | -2.76%
40 | Cc1ccc(C(=O)COC(=O)CCN2C(=O)C3C4CC(C(Br)C4Br)C3C2=O)cc1 (stereo not drawn) | -1.24%
41 | COc1cccc2c1C(=O)c1c(O)c3c(c(O)c1C2=O)CC(O)(C(C)=NNC(=O)c1ccc(Cl)c(Cl)c1)CC3OC1CC(N)C(O)C(C)O1 (stereo not drawn) | 95.6% (active)
42 | Cc1ccc(OS(=O)(=O)c2ccc(-c3csc(C)n3)s2)c(C)c1 | -6.88%
43 | CCCNC(=O)C1(C)CCCN(C(=O)c2cccc(OC(C)=O)c2C)C1 (stereo not drawn) | -0.02%
44 | CCc1ccccc1N1CN(Cc2ccco2)CNC1=S | -20.8%

Row | Structure (SMILES) | inhibition
45 | CSc1nnc(C2CCCN(CC(=O)Nc3ccccc3N3CCOCC3)C2)n1C(C)C (stereo not drawn) | -21.8%
46 | Nc1nc(SCC(=O)NNc2c(Cl)cc(Cl)cc2Cl)n[nH]1 | 14.2%
47 | O=C(NCCCn1ccnc1)C(=O)c1cn(CC(=O)N2CCCCCC2)c2ccccc12 | 9.94%
48 | CCN(CC(=O)NCc1cccs1)C(=O)c1ccc(OC)c(S(=O)(=O)N2CCOCC2)c1 | -9.13%
49 | Cc1ccn2c(=O)nc(SCC(=O)NCc3ccc4c(c3)OCO4)nc2c1 | -9.89%
50 | C=CCn1c(CNS(=O)(=O)c2ccc(Br)cc2)nnc1SC | -25.5%
51 | CCN(CC)S(=O)(=O)c1ccc(OC)c(NC(=O)CCc2c(C)noc2C)c1 | 8.03%
52 | CC1CCCCC1NC(=O)CO/N=C/c1ccc(OC(F)F)cc1 (stereo not drawn) | 6.95%
53 | CCOc1ccc(CCNC(=O)COC(=O)c2ccc(C)c(S(=O)(=O)N3CCOCC3)c2)cc1OCC | -2.87%
54 | Cc1cc(=O)cc(C)[nH]1 | 3.47%
55 | Cc1cc(Nc2ccc(C)c(C)c2)n2ncnc2n1 | 18.7%
56 | O=C(O)C(NS(=O)(=O)c1cccc2nsnc12)c1ccccc1 (stereo not drawn) | -4.31%
57 | COc1ccc(SC[C@H](Cc2ccccc2)N2CCN(CCc3ccccc3)CCC2=O)cc1 | -6.85%
58 | Cc1ccc(C)c(S(=O)(=O)Nc2cc(C)on2)c1 | 13.7%
59 | NC(N)=N/N=C/c1ccc(OCc2ccc(Cl)cc2Cl)cc1 | -0.41%
60 | CCOCCCNC(=O)C(NC(=O)c1ccc(=O)[nH]c1)c1ccc(Cl)cc1 (stereo not drawn) | 11.9%
61 | Cn1c(N)c(C(=O)COC(=O)COc2ccc(Cl)cc2)c(=O)n(C)c1=O | 4.34%
62 | Cn1c(=O)c2c(nc(OCc3cccnc3)n2Cc2ccccc2)n(C)c1=O | -21.8%
63 | COc1ccc(Cl)cc1NS(=O)(=O)c1cccc(C(=O)NCC2CCCO2)c1 (stereo not drawn) | 10.9%
64 | O=C(O)C1=C(C(=O)O)C2CCC1C2 | -20.2%
65 | CCOc1ccc(Br)cc1S(=O)(=O)Nc1cccc(S(=O)(=O)N(CC)CC)c1 | -37.2%
66 | O=C(Nc1ccc2c(c1)OCCO2)C(c1ccc(F)cc1)N1CCCCC1 (stereo not drawn) | 4.16%

Row | Structure (SMILES) | inhibition
67 | C=CCn1c(SCC(=O)c2c(N)n(C)c(=O)n(C)c2=O)nc2sc(CC)cc2c1=O | -16.9%
68 | COc1ccc(C)cc1NC(=O)CSc1cccc[n+]1[O-] | -14.4%
69 | CCC(c1nnnn1-c1ccc2c(c1)OCCO2)N1CCN(c2ccc(C(F)(F)F)cn2)CC1 (stereo not drawn) | -0.51%
70 | CC(Nc1nc(C(F)(F)F)nc2ccccc12)c1cccs1 (stereo not drawn) | 14.1%
71 | Cc1cccc2cc(CN(C(=O)c3cccs3)c3ccccc3)c(=O)[nH]c12 | -23.1%
72 | CC(C)=NN1C(=O)c2ccccc2NC1(C)C | -62.5%
73 | O=C(COC(=O)c1ncc(Cl)c(Cl)c1Cl)NCc1cccs1 | -2.02%
74 | Cn1cnc(S(=O)(=O)N2C[C@@H](O)COC[C@@H]3O[C@H](CC(=O)NC4CCC4)CC[C@H]32)c1 | -18.2%
75 | c1ccc(-c2nccc(-c3ccc(-n4cnc5ccccc54)cc3)n2)nc1 | 5.78%
76 | CCOc1ccc(NS(=O)(=O)c2cc(C)c(C)cc2C)cc1 | 0.32%
77 | O=C(Nc1ccc([N+](=O)[O-])cc1)C1(c2ccccc2)CCOCC1 | -9.79%
78 | C=CCn1c(C)cc(C2=NNC(=NCC)SC2)c1C | 84.2% (active)
79 | CN(C)S(=O)(=O)c1ccc(N2CCCC2)c(C(=O)Nc2cccc(F)c2)c1 | 8.36%
80 | CCOC(=O)N1CCN(S(=O)(=O)c2cc3c(cc2C)NC(=O)CO3)CC1 | 12.8%
81 | COCc1cc(C)n(CC(=O)NCC2CCCO2)c(=O)c1C#N (stereo not drawn) | -7.89%
82 | CC[C@H](C)[C@@H](C(=O)N1CCNCC1)n1cc([C@@H](N)Cc2ccc(O)cc2)nn1 | 5.8%
83 | Cc1ccc(/C=C/C(=O)OCC(=O)Nc2cccnc2Cl)cc1 | -17.1%
84 | CC(C)CCC(=O)Nc1cc(S(=O)(=O)N2CCOCC2)ccc1N1CCCC1 | 6.05%
85 | CCNS(=O)(=O)c1ccc(CCC(=O)N2CCN(c3cc(Cl)ccc3C)CC2)cc1 | -4.58%
86 | COC(=O)C1=NN(c2ccccc2)C2C(=O)N(c3ccccc3OC)C(=O)C12 (stereo not drawn) | 10%
87 | CCCn1c(C)cc(C(=O)COC(=O)c2c(C)nn(-c3ccccc3)c2C)c1C | 7.52%
88 | COCCCN1C(=O)C(=O)/C(=C(/O)c2ccc(S(=O)(=O)N3CCOCC3)cc2)C1c1ccc(F)cc1 (stereo not drawn) | 9.93%
